Most compounds without a hit are left out; they make up all but 7.5% or so of the library.
SMN2 splice up – increases expression of the SMN2 splice variant; HEK293 SMN2-luciferase splicing reporter, luminescence, 30-36 h; Potency, µM (highest dose often 46.1 µM), hits mostly activators; 210,000 tested, 2.8% active; AID 1458; also: nearly all actives have a fitted effect of over 55% in size
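HEK293 cells carry an SMN2 minigene-luciferase reporter in which exon 7 inclusion puts luciferase in frame. Cells were seeded at 2000 cells/well, attached for 10-12 hours, then exposed to compounds for 30-36 hours at 37C before ONE-Glo luminescence.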
FLuc modulator – inhibits or activates purified firefly luciferase, miR-21 counter-screen; P08659; purified FLuc, Km substrates, luminescence inhibition; Potency, µM (top dose mostly 57.5 µM), most hits filed as inhibitors; 360,000 tested, 6.9% active; AID 588342; also: nearly all actives have a fitted effect of over 55% in size
Target sequence (P08659 whole entry, looked up): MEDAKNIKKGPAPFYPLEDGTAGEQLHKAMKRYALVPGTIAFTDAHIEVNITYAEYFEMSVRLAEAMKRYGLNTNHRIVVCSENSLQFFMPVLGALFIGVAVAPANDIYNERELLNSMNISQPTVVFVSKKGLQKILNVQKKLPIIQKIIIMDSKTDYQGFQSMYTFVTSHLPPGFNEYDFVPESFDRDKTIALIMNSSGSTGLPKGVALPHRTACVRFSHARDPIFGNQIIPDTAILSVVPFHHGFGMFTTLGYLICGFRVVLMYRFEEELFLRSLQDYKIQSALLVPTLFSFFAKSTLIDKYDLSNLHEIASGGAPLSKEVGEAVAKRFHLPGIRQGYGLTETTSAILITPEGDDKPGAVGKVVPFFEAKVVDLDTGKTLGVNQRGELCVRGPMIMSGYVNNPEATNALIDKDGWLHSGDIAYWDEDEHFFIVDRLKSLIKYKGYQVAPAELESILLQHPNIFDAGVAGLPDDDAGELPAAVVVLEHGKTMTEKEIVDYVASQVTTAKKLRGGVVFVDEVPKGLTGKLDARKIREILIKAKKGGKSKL
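Purified P. pyralis luciferase (10nM final) with 10uM D-luciferin and 10uM ATP (Km levels) in 50mM Tris acetate pH 7.5, 10mM Mg acetate, 0.01% Tween-20, 0.05% BSA; qHTS 6-point titration, ~60 µM downward; luminescence read.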
NPC1 prom act – NPC1 promoter activation; Huh7 NPC1 promoter luciferase reporter, 24 h; Potency, µM (doses to about 9.22 µM), actives largely listed as activators; 320,000 tested, 2.4% active; AID 485313; also: nearly all actives have a fitted effect of over 60% in size
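In 1536-well qHTS, Huh7 cells harboring an NPC1 promoter–luciferase construct received compound for 24 h; activation was quantified by luminescence following luciferase reagent addition.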
ELG1 genotoxic – genotoxicity induction in ELG1-luciferase HEK293T cells; 330,000 tested, 1.3% active; Potency, µM (highest dose often 46 µM), most hits filed as activators; AID 504466; HEK293T ELG1-luciferase reporter, luminescence, 16 h; also: nearly all actives have a fitted effect of over 60% in size
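Cells (2,000/well) expressing the ELG1-luciferase fusion are dosed by pin tool and kept 16 hr at 37 °C, 5% CO2. Signal comes from ONE-Glo luciferase reagent after 30 min at room temperature.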
KinaseGlo FLuc – blocks Kinase-Glo luciferase, a counter-screen artifact; Q27757; Kinase-Glo luciferase, ATP luminescence, 8 min; Potency, µM (titrated, usually from 38.3 µM), actives largely listed as inhibitors; 200,000 tested, 0.28% active; also: nearly all actives have a fitted effect of over 60% in size
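Inhibition of Kinase-Glo luciferase light generation was assessed at 10 uM ATP in pH 7.2 imidazole buffer, with luminescence measured after eight minutes at ambient temperature.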
Rab9 promoter act – Rab9 promoter activation. Huh7 Rab9 promoter-luciferase reporter, luminescence, 24 h. Potency, µM (series often up to 9.22 µM), hits mostly activators. 320,000 tested, 2.8% active. AID 485297; also: nearly all actives have a fitted effect of over 60% in size
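Rab9 promoter-driven luciferase in stably transfected Huh7 cells; 1500 cells/well rested 2 h, exposed to compound in DMSO for 24 h at 37 °C, 5% CO2. Luminescence read 10 min after adding luciferase reagent at ambient temperature.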
Hits are given with their value; – = inactive; ? = inconclusive; · = not tested or not shown. Calls follow the shape of the dose curve; as a rule, active = well fitted curve in the direction sought with a large enough effect; inconclusive = small, poorly fitted or top-dose-only effect, or another doubt; inactive = no such curve, though single readings can be large; an effect the other way counts as inactive or inconclusive.

SMILES | SMN2 splice up | FLuc modulator | NPC1 prom act | ELG1 genotoxic | KinaseGlo FLuc | Rab9 promoter act
CC(=O)c1cccc(NC(=O)CSc2ccc(-c3ccc4c(c3)OCO4)nn2)c1 | – | ? | – | – | – | ?
Oc1oc(-c2ccc(Br)cc2)nc1C=Nc1ccc(Br)cn1 | – | – | – | – | – | –
COc1ccc(NC(=O)CCCc2ccc(OC)c(C)c2)cc1 | · | – | – | – | · | –
O=C(NC1CC1)c1cc2c(s1)-c1ccccc1OC2 | – | 12µM | – | ? | – | –
COc1ccc(-c2cc(=O)n(-c3nc4ccccc4[nH]3)[nH]2)cc1 | ? | 10.7µM | – | ? | – | ?
COc1ccc(CCNC(=O)COC(=O)c2cccs2)cc1 | · | – | – | – | · | –
Cn1c(=O)n(C)c2cc(N3CCOCC3)c(NC(=O)c3ccccc3Br)cc21 | – | – | · | · | · | ·
C/C(=N/NC(=O)c1ccc(Br)o1)c1cccc(NC(=O)c2ccc(C)o2)c1 | – | 11µM | – | – | – | –
O=C(Nc1ccc(Oc2ccccc2)cc1)C1CCCO1 (stereo unspecified) | – | ? | ? | – | – | ?
COc1ccccc1C(=O)Nc1nnc(SCC(=O)NCc2ccco2)s1 | · | 3.4µM | 3.2µM | 2.3µM | · | 2.2µM
CCOC(=O)c1cccc(NC(=O)c2ccc3c(Cl)c4c(nc3c2)CCC4)c1 | – | 0.301µM | · | · | · | ·
Oc1ccc(Cl)cc1N=Nc1ccccc1 | · | 13µM | – | – | · | –
CC(Sc1nnc(Nc2ccccc2)s1)C(=O)Nc1nc(-c2ccccc2)cs1 (stereo unspecified) | 3.98µM | – | – | – | – | –
COc1ccccc1CNC(=O)CSc1ncc(S(=O)(=O)c2ccc(C)c(Cl)c2)c(=O)[nH]1 | · | 13µM | · | · | · | ·
CN(C)S(=O)(=O)c1cccc(NC(=S)NC(=O)c2ccco2)c1 | · | ? | ? | – | · | 3.55µM
COc1ccc(Cl)cc1NC(=O)Cn1cc(C(=O)c2ccncc2)c(=O)c2cc(C)ccc21 | · | – | · | · | · | ·
COc1ccc(C(=O)Nc2cccc(/C=C(\CCC(=O)O)c3nc4ccccc4s3)c2)cc1 | · | 9.5µM | 3.2µM | – | · | ?
O=C1c2cccc3cccc(c23)C(=O)N1OS(=O)(=O)c1ccccc1 | – | 19µM | – | – | – | –
Cn1cnnc1Sc1ccc(C(=O)NCCC23CC4CC(CC(C4)C2)C3)cc1[N+](=O)[O-] | – | – | – | – | – | –
O=C(c1ccc2c(c1)N(Cc1ccccc1F)C(=O)c1ccccc1S2(=O)=O)N1CCN(c2ccccn2)CC1 | – | – | · | · | · | ·
CC(=O)NCCNC(=O)CCCn1c(=O)[nH]c2ccsc2c1=O | – | – | · | · | · | ·
CNC(=O)COC(=O)/C=C/c1cn(-c2ccccc2)nc1-c1ccc2c(c1)OCCO2 | – | – | – | – | – | –
O=C(NCCCO)c1ccc2nc(-c3ccco3)c(-c3ccco3)nc2c1 | – | 19µM | – | – | – | –
COc1ccc(-c2nn(-c3ccccc3)cc2C(=O)Nc2ccc(C(=O)O)cc2)cc1OC | · | 4.3µM | – | – | · | –
COC(=O)N1N=C(c2ccc(Br)cc2)CC1(O)C(F)(F)F (stereo unspecified) | 16µM | 11µM | 3.5µM | ? | – | ?
SMILES | SMN2 splice up | FLuc modulator | NPC1 prom act | ELG1 genotoxic | KinaseGlo FLuc | Rab9 promoter act
Cc1ccc(NC(=O)c2cn(-c3ccccc3)nc2-c2ccccc2)cc1 | · | – | · | · | · | ·
CCCN(CCC)C(=O)c1c[nH]c2ccc(S(=O)(=O)N(C)c3ccc(Cl)cc3)cc2c1=O | · | – | · | · | · | ·
CC(C)Sc1ncc(Cl)c(C(=O)Nc2ccc(S(=O)(=O)N3CCCCC3)cc2)n1 | – | – | · | · | · | ·
CC(=O)N1CCN(c2ccc(NC(=O)c3ccc4c(c3)OCCO4)cc2Cl)CC1 | · | 6µM | – | – | – | –
COc1cccc(-c2noc(-c3cc4ccccc4oc3=O)n2)c1OC | · | 2.7µM | · | · | · | ·
Cc1ccc(-c2[nH]nc3c2C(c2cccnc2)C(C#N)=C(N)O3)cc1 (stereo unspecified) | · | – | – | · | · | –
Cc1ccc(-c2nc(NC(=O)CSc3ncn[nH]3)ns2)cc1 | · | 17µM | – | – | · | –
CN(C)C(CNC(=O)CCCN1C(=O)c2cccc3cccc(c23)C1=O)c1ccccc1 (stereo unspecified) | · | – | – | – | · | –
